# hgDAF12 agonist = hgDAF-12 agonism, primary luciferase screen. HEK293 GAL4-hgDAF12 UAS-luciferase reporter, agonist luminescence; normalized to butyrate control. activation, % at 6.8 µM. hit rate 1.8% among 370,000. AID 687014;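 active means activation above a cutoff set at the mean of all screened compounds plus 3 SD, cut at about 10% in these data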
# hcDAF-12 act = activates DAF-12 receptor from parasite H. contortus; activation, % at 6.8 µM; HEK293 hcDAF-12 lit1-tk-luc reporter, luminescence; 0% DMSO, 100% Δ7-dafachronic acid; hit rate 1.4% among 370,000; AID 652067;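 active means activation above the mean of all tested compounds plus 3 SD, cut at about 5.5% in these data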
# ssDAF-12 act = activators of S. stercoralis DAF-12 nuclear receptor. HEK293 ssDAF-12/GRIP1 lit1-tk-luc reporter, luminescence; % of 3 µM dafachronic acid response. activation, % at 6.8 µM. hit rate 1% among 370,000;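 active means activation above the mean over all tested compounds plus 3 SD, cut at about 0.9% in these data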
# AHR act = human AHR activation; P35869; AHR-responsive luciferase reporter cells, luminescence; activation, % at 5 µM; hit rate 2.5% among 320,000; in the data active means activation above about 47%
# DAX1 inh-1 = inhibitors of human orphan nuclear receptor DAX1 (NR0B1); inhibition, % at 6.75 µM; hit rate 0.99% among 340,000; AID 504766; HEK293 Gal4-DAX1 luciferase reporter, luminescence; P51843;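 active means inhibition above the mean over all tested compounds plus 3 SD, cut at about 4.2% in these data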;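 further: inhibition shows as a rise in luminescence from relieved DAX1 repression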
# DAX1 inh-2 = DAX1 (NR0B1) inhibition, primary screen | HEK293T StAR-luciferase reporter, SF-1/DAX-1 repression relief | hit rate 1.1% among 370,000 | inhibition, % at 6.8 µM | AID 652010;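 active means inhibition above the mean over all tested compounds plus 3 SD, cut at about 3.6% in these data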;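 further: higher inhibition means more luminescence from relief of DAX-1 repression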
# DAX1 inh confirm = NR0B1 (human) inhibition, confirmation; hit rate 87% among 2,400; HEK293T StAR-promoter luciferase reporter, SF-1/DAX-1 repression; shares compounds with DAX1 inh-2; inhibition, % at 6.8 µM;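 active means inhibition above the average of every tested compound plus 3 SD, cut at about 3.8% in these data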;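 further: active compounds raise luminescence by relieving repression of the StAR reporter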
# Target sequence (P51843 whole entry, looked up): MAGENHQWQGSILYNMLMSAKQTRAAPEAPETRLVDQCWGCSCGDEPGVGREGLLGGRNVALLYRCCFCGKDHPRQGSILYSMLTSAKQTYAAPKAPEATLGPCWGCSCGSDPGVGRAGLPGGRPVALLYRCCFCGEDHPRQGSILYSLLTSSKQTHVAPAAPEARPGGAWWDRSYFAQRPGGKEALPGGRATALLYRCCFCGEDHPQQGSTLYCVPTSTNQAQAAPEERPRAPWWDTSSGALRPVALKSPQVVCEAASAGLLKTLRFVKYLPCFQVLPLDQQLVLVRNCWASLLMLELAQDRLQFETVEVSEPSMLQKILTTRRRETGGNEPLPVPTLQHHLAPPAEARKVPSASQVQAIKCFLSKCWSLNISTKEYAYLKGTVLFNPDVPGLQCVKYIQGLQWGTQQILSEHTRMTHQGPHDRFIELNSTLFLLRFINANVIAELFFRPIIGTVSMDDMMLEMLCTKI
# SF1 AF2mut Luc = counter-screen for DAX1 inhibitors: nonselective inhibitors with SF-1 AF2 mutant; AID 652136; HEK293 StAR-luciferase, luminescence; hit rate 78% among 2,400; inhibition, % at 6.8 µM; shares compounds with DAX1 inh-2;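 active means inhibition above the mean of all tested compounds plus 3 SD, cut at about 3% in these data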
# LXRb hcDAF ctr = activates human LXR-beta, counter-screen for hcDAF-12 agonists; shares compounds with hcDAF-12 act; HEK293 Gal4-LXR tk-luc reporter, luminescence, 24 h; normalized: DMSO 0%, positive control 100%; activation, % at 6.8 µM; 3,400 tested, under 10 active; AID 743027;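 active means mean percent activation of the reporter above a cutoff set as the average over tested compounds plus their standard deviation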
# hcDAF12 ag = confirmation of H. contortus DAF-12 agonists. shares compounds with hcDAF-12 act. HEK293 hcDAF-12 lit1-tk-luc reporter, luminescence; % of Δ7-dafachronic acid response. activation, % at 6.8 µM. hit rate 61% among 3,400. AID 743032;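 active means mean activation across triplicate tests above the threshold derived from the earlier primary screen, cut at about 5.5% in these data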
# hgDAF12 conf = hgDAF-12 agonism, confirmation assay; shares compounds with hgDAF12 agonist; HEK293 GAL4-hgDAF12 luciferase reporter, agonist mode; percent of butyrate response; activation, % at 6.8 µM; hit rate 80% among 3,300; AID 743050;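 active means mean activation over triplicate wells above the hit cutoff derived from the earlier primary screen, cut at about 11% in these data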
# LXR ag 2 = activates human LXR-beta, counter-screen for DAF-12 agonists; shares compounds with hgDAF12 agonist; HEK293 Gal4-LXR luciferase reporter, 24 h; activation, % at 6.8 µM; 3,300 tested, under 10 active; AID 743051;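 active means mean activation of the triplicate above a set limit carried over from the primary screen, none filed active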
# A number is an active result; 0 = inactive; - = no result shown; + = active, no number. Shown are actives, neighbours in structure and some others; about 5.7% of the full set was active somewhere.
SMILES,hgDAF12 agonist,hcDAF-12 act,ssDAF-12 act,AHR act,DAX1 inh-1,DAX1 inh-2,DAX1 inh confirm,SF1 AF2mut Luc,hgDAF12 conf,LXR ag 2,others
Oc1ccc(-c2nnc(-c3ccc(O)cc3)nn2)cc1,15,6.5,0,0,0,5.5,13,8.4,21,0,
O=C(c1ccccc1)c1ccc(N2CCOCC2)cc1,15,0,0,-,0,6.6,7.1,4.6,16,0,
COc1ccc(OCCN2C(=O)c3ccccc3C2=O)cc1,0,0,0,0,0,0,-,-,-,-,
Cc1nnc(SCC(=O)Nc2nsc(-c3ccc(C(C)(C)C)cc3)n2)s1,27,7.3,0,0,4.4,7.3,11,6.0,19,0,LXRb hcDAF ctr=0;hcDAF12 ag=6.9
COc1ccc(C2CC(c3ccc4ccccc4c3)=NN2C(=O)COC(=O)C2CCC(=O)N2)cc1 (configuration not stated),15,10,1.2,0,0,6.7,15,6.5,19,0,LXRb hcDAF ctr=0;hcDAF12 ag=6.0
Cc1ccc(NC(=O)N2CCc3ccccc32)cc1C,16,15,1.2,0,0,7.4,16,8.4,25,0,LXRb hcDAF ctr=0;hcDAF12 ag=9.4
O=[N+]([O-])c1cccc(COc2ccc(CN3CCCC3)cc2)c1,24,0,0,-,0,4.5,11,6.8,15,0,
COc1ccc(S(=O)(=O)CCC(=O)N2CCN(c3ccccc3F)CC2)cc1,0,0,0,0,0,0,-,-,-,-,
Cc1ccccc1C(=O)N1CCc2cc(-c3nc(NC(=O)Cc4ccc5c(c4)OCO5)sc3C)ccc21,-,-,-,0,0,-,-,-,-,-,
O=C(Nc1nc2ccccc2[nH]1)c1cccs1,14,0,0,0,0,6.6,4.6,4.6,13,0,
CNc1nc(-c2ccc3c(c2)CCN3C(=O)c2ccc(F)cc2)cs1,0,0,0,-,0,0,-,-,-,-,
Cc1ccc2nc(C3CCCCC3)c(CC(C)(C)C)n2c1,0,0,0,-,-,0,-,-,-,-,
Cc1ccc(NC(=S)NC(=O)C2CCCCC2)c(Br)c1,18,6.3,0,0,0,9.8,7.8,7.2,15,0,
CCOc1ccc(NC(=O)C2CCCN2S(=O)(=O)c2ccc3c(c2)C(C)(C)C(=O)N3C)cc1 (configuration not stated),0,0,0,0,0,0,-,-,-,-,
Cn1c(N)c(C(=O)CN2CCN(S(=O)(=O)c3ccccc3C#N)CC2)c(=O)n(C)c1=O,0,0,0,-,0,0,-,-,-,-,
N#Cc1ccsc1NC(=O)COC(=O)c1ccc(NC(N)=O)cc1,17,8.0,0,0,0,6.0,9.7,7.1,16,0,LXRb hcDAF ctr=0;hcDAF12 ag=5.6
O=C(NC(=S)Nc1cc([N+](=O)[O-])ccc1O)c1ccc2c(c1)OCO2,16,9.2,0,71,0,10.0,16,7.4,18,0,LXRb hcDAF ctr=0;hcDAF12 ag=9.7
COCCCNc1ccn2nc(-c3cccc(Cl)c3)cc2n1,21,8.5,0,-,-,5.3,13,4.8,21,0,LXRb hcDAF ctr=0;hcDAF12 ag=9.2
Cn1c(NC(=O)CCC2CCCCC2)cc(=O)n(C)c1=O,14,0,0,0,0,5.6,12,6.0,12,0,
O=C(COC(=O)c1ncc(Cl)c(Cl)c1Cl)Nc1cccnc1Cl,0,0,0,0,0,0,-,-,-,-,
Nc1ccccc1-c1ccccc1N,0,0,0,0,0,0,-,-,-,-,
CCc1ccc(NC(=O)c2onc(C)c2Cl)cc1,29,17,2.2,0,4.5,7.7,13,11,22,0,LXRb hcDAF ctr=0;hcDAF12 ag=18
O=c1c2c(nc3cc(-c4ccccc4Cl)[nH]n13)CCS2,16,0,1.5,0,0,5.6,3.9,3.4,12,0,
O=C(Nc1nc2ccccc2[nH]1)NC1CCCCC1,16,5.8,0,0,0,16,18,9.7,21,0,
c1ccc2sc(-n3cc(C4CCCCC4)nn3)nc2c1,26,6.6,1.3,-,-,9.2,15,8.7,25,0,LXRb hcDAF ctr=0;hcDAF12 ag=5.9
SMILES,hgDAF12 agonist,hcDAF-12 act,ssDAF-12 act,AHR act,DAX1 inh-1,DAX1 inh-2,DAX1 inh confirm,SF1 AF2mut Luc,hgDAF12 conf,LXR ag 2,others
Cc1cc(C)c2cc(C#N)c(NCCNC(=O)c3ccccc3)nc2c1,0,0,0,-,-,0,-,-,-,-,
Cn1cc(/C=N/NC(=O)c2ccccc2O)c2ccccc21,0,0,0,0,0,0,-,-,-,-,
CSc1ccccc1NC(=O)CCc1ccccc1,0,0,0,0,0,0,-,-,-,-,
N#Cc1c(NC(=S)NC(=O)c2ccccc2)sc2c1CCC2,0,0,0,0,0,0,-,-,-,-,
CC1=C(C(=O)OCc2ccc3c(c2)OCO3)C(c2ccccc2)NC(=O)N1 (configuration not stated),0,0,0,0,0,0,-,-,-,-,
CC(C)CC(=O)Nc1nnc(-c2ccco2)s1,0,0,0,0,0,0,-,-,-,-,
O=C(Nc1ccc(Cl)c(Cl)c1)Nc1ccccn1,0,0,0,0,0,0,-,-,-,-,
Cc1ccc(SCC(=O)c2c(C)[nH]c3ccccc23)cc1,0,0,0,0,0,0,-,-,-,-,
Cc1nc2ccc(-c3nc4ccccc4[nH]3)cc2[nH]1,19,8.3,0,0,0,5.6,12,6.4,19,0,LXRb hcDAF ctr=0;hcDAF12 ag=8.1
Cc1c(/C=N\NC(=O)c2ccc(F)cc2)cnn1C,0,0,0,0,0,0,-,-,-,-,
C/C(=N\Nc1ccc(F)cc1)c1ccncc1,0,0,0,0,0,0,-,-,-,-,
CN(C)c1ccc(/C=N/NC(=O)CCCCCNC(=O)c2ccccc2)cc1,0,0,0,0,0,0,-,-,-,-,
Nc1c(-c2ccccc2)cnc2c(-c3ccccc3)cnn12,20,11,1.3,0,4.8,4.9,14,3.6,11,0,LXRb hcDAF ctr=0;hcDAF12 ag=9.3
O=C(O)c1ccc(N=Nc2c(O)[nH]c3ccccc23)cc1,16,12,2.0,0,0,5.9,11,5.7,17,0,LXRb hcDAF ctr=0;hcDAF12 ag=9.9
Cc1ccc(-n2nc3c(c2NC(=O)c2ccccc2)CS(=O)(=O)C3)cc1C,0,0,0,0,0,0,-,-,-,-,
Nc1cc(C(=O)c2ccccc2)ccc1N1CCOCC1,0,0,0,0,0,0,-,-,-,-,
Nc1nn(-c2cccc(F)n2)cc1-c1ccccc1,17,11,1.1,-,0,4.6,12,3.7,19,0,LXRb hcDAF ctr=0;hcDAF12 ag=9.3

# Source: PubChem
